# The full ranking holds about 140,000 sequences; the median of “enrichment ratio after two sorts for PhoP signalling” is about 0, and the highest 2% start at about 11. The list comes from a sample in which the highest values are over-represented; it also holds similar and randomly drawn sequences.
# B1: PhoQ; a variant is named by its letters at X, in order, P23837 (parent)
# chain: MKKLLRLFFPLSLRVRFLLATAAVVLVLSLAYGMVALIGYSVSFDKTTFRLLRGESNLFYTLAKWENNKLHVELPENIDKQSPTMTLIYDENGQLLWAQRDVPWLMKMIQPDWLKSNGFHEIEADVNDTSLLLSGDHSIQQQLQEVREDDDDAEMTHSVAVNVYPATSRMPKLTIVVVDTIPVELKSSYMVWSWFIYVLSANLLLVIPLLWVAAWWSLRPIEALAKEVRELEEHNRELLNPATTRELTSLVRNLNRLLKSERERYDKYRTTLTDLTHSLKTPLXXLQXXLRSLRSEKMSVSDAEPVMLEQISRISQQIGYYLHRASMRGGTLLSRELHPVAPLLDNLTSALNKVYQRKGVNISLDISPEISFVGEQNDFVEVMGNVLDNACKYCLEFVEISARQTDEHLYIVVEDDGPGIPLSKREVIFDRGQRVDTLRPGQGVGLAVAREITEQYEGKIVAGESMLGGARMEVIFGRQHSAPKDE
# Variants of: B1
# Test: enrichment ratio after two sorts for PhoP signalling (ratio (wild type AVST 3.29)); higher = more functional
# Conditions: with PhoP (E. coli)
row,Variant,enrichment ratio
1,LTGM,≤ 0.25
2,MQNP,≤ 0.25
3,KLMC,≤ 0.25
4,LHAE,≤ 0.25
5,DSVM,≤ 0.25
6,KHEF,≤ 0.25
7,FSFL,1.26
8,WYFI,≤ 0.25
9,EMFN,≤ 0.25
10,TGHM,4.7
11,YYHM,≤ 0.25
12,TEHM,58.9
13,SEHM,23.7
14,KYHM,≤ 0.25
15,QEHM,10.7
16,EAYE,≤ 0.25
17,GGYY,≤ 0.25
18,AAAM,10.1
19,AKAM,13.1
20,ALWM,≤ 0.25
21,ANAM,32.2
22,ANIM,4.25
23,ALAM,12.2
24,TLAM,3.04

row,Variant,enrichment ratio
1,AIAM,6.08
2,ADAM,3.24
3,IDWP,≤ 0.25
4,HREC,≤ 0.25
5,GNSH,1.23
6,IQIR,≤ 0.25
7,DTPS,≤ 0.25
8,GPWS,≤ 0.25
9,ESVV,≤ 0.25
10,CSLS,21.9
11,CSLT,11.7
12,CSLA,2.15
13,CSFT,≤ 0.25
14,CSLP,≤ 0.25
15,CSLY,0.296
16,NPIK,≤ 0.25
17,DVWP,≤ 0.25
18,DDAS,≤ 0.25
19,MEAH,28.9
20,MVAH,12.3
21,MCAH,2.04
22,SEAH,31.6
23,TEAH,40
24,GVAH,0.601

row,Variant,enrichment ratio
1,QEAH,≤ 0.25
2,SFAH,≤ 0.25
3,HPAH,≤ 0.25
4,MVTH,2.25
5,MKAH,≤ 0.25
6,NEAH,≤ 0.25
7,YETW,≤ 0.25
8,REHR,≤ 0.25
9,VKCV,≤ 0.25
10,MGTW,≤ 0.25
11,FNVE,≤ 0.25
12,NWYH,≤ 0.25
13,HLAW,≤ 0.25
14,VCYP,≤ 0.25
15,MRAI,≤ 0.25
16,TEFK,1.68
17,TELG,27.4
18,MELG,22.3
19,HYLG,≤ 0.25
20,MFLG,0.27
21,HPLG,≤ 0.25
22,MPLG,≤ 0.25
23,HELA,≤ 0.25
24,NELG,2.34

row,Variant,enrichment ratio
1,HELG,12.3
2,EFRW,≤ 0.25
3,YYAI,≤ 0.25
4,AISP,≤ 0.25
5,SFQS,≤ 0.25
6,NRHR,≤ 0.25
7,MSNW,≤ 0.25
8,PCTN,≤ 0.25
9,TDQW,≤ 0.25
10,LVST,≤ 0.25
11,RVEC,≤ 0.25
12,CITF,≤ 0.25
13,CSTF,15.8
14,AHTF,≤ 0.25
15,ASTF,11.8
16,AVHF,≤ 0.25
17,YTTF,≤ 0.25
18,ATTF,18.8
19,CTTF,≤ 0.25
20,LTTF,≤ 0.25
21,ASHF,≤ 0.25
22,ADTF,≤ 0.25
23,AVTF,11.4
24,QRGI,≤ 0.25

row,Variant,enrichment ratio
1,VSMY,≤ 0.25
2,YGPL,≤ 0.25
3,AGVR,≤ 0.25
4,TLEC,≤ 0.25
5,VESY,≤ 0.25
6,YITC,≤ 0.25
7,QKNA,≤ 0.25
8,AITF,15
9,KSTF,≤ 0.25
10,AKTF,2.43
11,IPNS,≤ 0.25
12,WFEY,≤ 0.25
13,AYPG,≤ 0.25
14,TDTH,8.19
15,TDLS,18
16,TDTK,≤ 0.25
17,TDYI,≤ 0.25
18,LTLS,≤ 0.25
19,CDLS,≤ 0.25
20,TDTI,14.6
21,LTLN,≤ 0.25
22,TDLA,14
23,TDLT,7.28
24,KDLN,≤ 0.25

row,Variant,enrichment ratio
1,TDLN,14.9
2,VMTR,≤ 0.25
3,STQS,≤ 0.25
4,KTAN,≤ 0.25
5,DFLN,≤ 0.25
6,NTCK,≤ 0.25
7,QLKF,≤ 0.25
8,TFQG,12.3
9,TGQG,15.7
10,RGQG,≤ 0.25
11,NVQG,≤ 0.25
12,GGQG,≤ 0.25
13,TVQG,14.6
14,PVQG,≤ 0.25
15,PLQG,≤ 0.25
16,PFQG,≤ 0.25
17,NFQG,≤ 0.25
18,KAQG,≤ 0.25
19,TLQG,11.8
20,VFKH,≤ 0.25
21,NHHA,≤ 0.25
22,ILFN,≤ 0.25
23,FTCA,≤ 0.25
24,STNQ,1.23

row,Variant,enrichment ratio
1,FWKT,≤ 0.25
2,LMTM,≤ 0.25
3,HAQG,≤ 0.25
4,TMQG,11.9
5,EMQG,≤ 0.25
6,TITY,≤ 0.25
7,ITAM,0.308
8,SNWM,≤ 0.25
9,SFAT,≤ 0.25
10,SNAM,13.5
11,TQAM,25.5
12,SLAT,≤ 0.25
13,SNCK,0.609
14,SQAT,12.5
15,NQAM,≤ 0.25
16,TTAM,17.5
17,FQAM,≤ 0.25
18,GTAM,≤ 0.25
19,EQWF,≤ 0.25
20,TQKS,≤ 0.25
21,TDDA,≤ 0.25
22,HGKC,≤ 0.25
23,ILFG,≤ 0.25
24,SFAM,≤ 0.25

row,Variant,enrichment ratio
1,YTAM,≤ 0.25
2,SQAM,21.4
3,SEAM,15.9
4,STAM,12.1
5,SPAM,≤ 0.25
6,SERM,≤ 0.25
7,WQAM,≤ 0.25
8,RSGP,≤ 0.25
9,ILCM,≤ 0.25
10,CSYF,≤ 0.25
11,EGPL,≤ 0.25
12,STKG,≤ 0.25
13,TAEP,0.518
14,VSNR,≤ 0.25
15,ITLN,1.49
16,GGCN,0.54
17,STLN,14.8
18,AKLN,14
19,KYLN,≤ 0.25
20,TTLN,23.9
21,TKLN,8.35
22,SPLN,≤ 0.25
23,TGCN,42.2
24,RGCN,≤ 0.25

row,Variant,enrichment ratio
1,YTLN,8.58
2,AILN,4.12
3,AGQV,≤ 0.25
4,QSKK,≤ 0.25
5,HWTI,≤ 0.25
6,QAFH,9.93
7,QFDR,≤ 0.25
8,QGQP,≤ 0.25
9,LKDC,≤ 0.25
10,PWTA,≤ 0.25
11,LSFA,≤ 0.25
12,YDML,≤ 0.25
13,ATLN,17.9
14,AICN,18.7
15,SPCN,≤ 0.25
16,NICN,≤ 0.25
17,NVCN,≤ 0.25
18,TVCN,26.1
19,ADCN,11.5
20,RICN,≤ 0.25
21,AWCN,≤ 0.25
22,AHCN,≤ 0.25
23,ATQN,≤ 0.25
24,ATCN,3.42

row,Variant,enrichment ratio
1,CTFI,9.39
2,DTFW,≤ 0.25
3,LRFL,≤ 0.25
4,IIPK,≤ 0.25
5,EKLK,≤ 0.25
6,QVPD,≤ 0.25
7,ENFI,≤ 0.25
8,QKFY,≤ 0.25
9,ASLN,9.05
10,LTCN,≤ 0.25
11,ANLN,8.47
12,SGCK,8.85
13,VRCN,≤ 0.25
14,KDCN,≤ 0.25
15,HWCN,≤ 0.25
16,SGLN,10.9
17,TDCN,15.7
18,SGCN,11.5
19,ASCN,15.3
20,ANCN,33
21,MIMG,≤ 0.25
22,MYAM,≤ 0.25
23,RCLW,≤ 0.25
24,SMWE,≤ 0.25

row,Variant,enrichment ratio
1,ALQI,≤ 0.25
2,PLLC,≤ 0.25
3,MISF,3.65
4,AALN,8.23
5,TTCN,11.9
6,LWCN,≤ 0.25
7,YTCN,≤ 0.25
8,KACN,≤ 0.25
9,AACN,12.7
10,KGPM,≤ 0.25
11,SMIS,≤ 0.25
12,TEVI,12.8
13,NEVI,4.98
14,MMVI,≤ 0.25
15,TENM,15.7
16,MENM,≤ 0.25
17,TEGD,≤ 0.25
18,TEVA,6.58
19,TEYD,≤ 0.25
20,NENM,≤ 0.25
21,MEVI,18.2
22,TEND,23.1
23,MCVI,≤ 0.25
24,ESVY,≤ 0.25

row,Variant,enrichment ratio
1,NGGL,≤ 0.25
2,LFQL,≤ 0.25
3,KSDP,≤ 0.25
4,FMMA,≤ 0.25
5,TENS,8.17
6,TENL,6.63
7,TENY,11.3
8,PRSQ,≤ 0.25
9,TGHK,≤ 0.25
10,FSEI,≤ 0.25
11,AAMG,9.84
12,SEST,18.4
13,SQST,6.97
14,FTST,≤ 0.25
15,SRST,≤ 0.25
16,YEST,12.8
17,NEST,3.45
18,YTST,≤ 0.25
19,QEST,1.97
20,TEST,23.4
21,PLIK,≤ 0.25
22,AQAT,5.01
23,SLNT,≤ 0.25
24,FKYM,≤ 0.25

row,Variant,enrichment ratio
1,TASH,11.7
2,TAAH,19.2
3,TANH,≤ 0.25
4,TAKH,≤ 0.25
5,KASH,≤ 0.25
6,HFAH,≤ 0.25
7,YMQV,≤ 0.25
8,FCDV,≤ 0.25
9,TIYI,4.29
10,TIRA,≤ 0.25
11,TIWI,≤ 0.25
12,TIWS,15.7
13,TIQI,12.3
14,WINR,≤ 0.25
15,TITS,15.9
16,AIQI,0.475
17,RINR,≤ 0.25
18,RIQI,≤ 0.25
19,TINR,15.4
20,TIRM,5.12

# Reference: a collection of fitness landscapes (doi:10.1126/science.1257360)
